Laboratory results published in ChEMBL document CHEMBL1961873, “Compounds: GSK PKIS; Assays: Nanosyn kinase panel” (2012).

Legend:
[1] = molecular target: Tyrosine-protein kinase receptor UFO (Homo sapiens) (UniProt P30530); details: at 1 µM
[2] = molecular target: Tyrosine-protein kinase Blk (Homo sapiens) (UniProt P51451); details: at 0.1 µM
[3] = molecular target: Tyrosine-protein kinase Blk (Homo sapiens) (UniProt P51451); details: at 1 µM
[4] = molecular target: T1, Cytoplasmic tyrosine-protein kinase BMX (Homo sapiens) (UniProt P51813); details: at 0.1 µM
T1 sequence (whole entry): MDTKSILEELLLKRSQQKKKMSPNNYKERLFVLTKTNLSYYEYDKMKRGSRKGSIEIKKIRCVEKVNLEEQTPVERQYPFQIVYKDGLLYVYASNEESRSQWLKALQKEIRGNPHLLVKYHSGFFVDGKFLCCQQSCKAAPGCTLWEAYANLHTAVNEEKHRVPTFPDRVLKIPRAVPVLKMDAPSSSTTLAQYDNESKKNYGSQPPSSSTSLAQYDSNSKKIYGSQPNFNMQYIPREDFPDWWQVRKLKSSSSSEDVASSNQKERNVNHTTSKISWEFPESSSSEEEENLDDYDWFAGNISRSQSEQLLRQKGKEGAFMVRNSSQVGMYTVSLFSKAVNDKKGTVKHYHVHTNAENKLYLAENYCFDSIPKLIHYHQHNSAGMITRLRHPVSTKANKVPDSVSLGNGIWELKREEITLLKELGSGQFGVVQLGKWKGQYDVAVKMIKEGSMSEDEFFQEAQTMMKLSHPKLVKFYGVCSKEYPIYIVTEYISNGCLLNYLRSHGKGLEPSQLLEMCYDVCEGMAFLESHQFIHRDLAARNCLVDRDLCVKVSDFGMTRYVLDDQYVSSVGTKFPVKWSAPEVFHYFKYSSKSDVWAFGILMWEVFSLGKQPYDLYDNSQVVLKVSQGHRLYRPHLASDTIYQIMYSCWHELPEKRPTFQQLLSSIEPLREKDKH

[5] = molecular target: T1, Cytoplasmic tyrosine-protein kinase BMX (Homo sapiens); details: at 1 µM
[6] = molecular target: Protein-tyrosine kinase 6 (Homo sapiens) (UniProt Q13882); details: at 0.1 µM
[7] = molecular target: Protein-tyrosine kinase 6 (Homo sapiens) (UniProt Q13882); details: at 1 µM
[8] = molecular target: Tyrosine-protein kinase BTK (Homo sapiens) (UniProt Q06187); details: at 0.1 µM
Chain of Tyrosine-protein kinase BTK (Homo sapiens) (Q06187 whole entry): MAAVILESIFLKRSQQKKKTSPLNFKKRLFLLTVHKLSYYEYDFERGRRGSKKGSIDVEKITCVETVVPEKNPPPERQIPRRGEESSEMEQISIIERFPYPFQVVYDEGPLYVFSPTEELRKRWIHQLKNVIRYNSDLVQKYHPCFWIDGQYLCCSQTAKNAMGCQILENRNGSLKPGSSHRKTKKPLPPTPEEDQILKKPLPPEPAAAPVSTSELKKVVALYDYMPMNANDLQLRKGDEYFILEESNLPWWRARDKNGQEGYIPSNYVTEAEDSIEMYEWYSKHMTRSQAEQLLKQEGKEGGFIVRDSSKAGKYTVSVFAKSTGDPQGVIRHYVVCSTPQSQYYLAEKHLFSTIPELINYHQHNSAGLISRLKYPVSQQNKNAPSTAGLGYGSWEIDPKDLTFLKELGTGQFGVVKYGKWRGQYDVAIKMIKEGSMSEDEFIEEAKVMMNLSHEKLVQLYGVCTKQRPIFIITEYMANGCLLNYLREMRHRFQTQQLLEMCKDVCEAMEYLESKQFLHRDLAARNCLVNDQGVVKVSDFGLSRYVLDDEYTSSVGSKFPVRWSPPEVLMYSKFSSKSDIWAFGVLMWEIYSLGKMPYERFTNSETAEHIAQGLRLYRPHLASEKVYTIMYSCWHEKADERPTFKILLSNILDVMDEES

[9] = molecular target: Tyrosine-protein kinase BTK (Homo sapiens) (UniProt Q06187); details: at 1 µM
[10] = molecular target: Tyrosine-protein kinase CSK (Homo sapiens) (UniProt P41240); details: at 0.1 µM
Chain of Tyrosine-protein kinase CSK (Homo sapiens) (P41240 2-450 limits assumed): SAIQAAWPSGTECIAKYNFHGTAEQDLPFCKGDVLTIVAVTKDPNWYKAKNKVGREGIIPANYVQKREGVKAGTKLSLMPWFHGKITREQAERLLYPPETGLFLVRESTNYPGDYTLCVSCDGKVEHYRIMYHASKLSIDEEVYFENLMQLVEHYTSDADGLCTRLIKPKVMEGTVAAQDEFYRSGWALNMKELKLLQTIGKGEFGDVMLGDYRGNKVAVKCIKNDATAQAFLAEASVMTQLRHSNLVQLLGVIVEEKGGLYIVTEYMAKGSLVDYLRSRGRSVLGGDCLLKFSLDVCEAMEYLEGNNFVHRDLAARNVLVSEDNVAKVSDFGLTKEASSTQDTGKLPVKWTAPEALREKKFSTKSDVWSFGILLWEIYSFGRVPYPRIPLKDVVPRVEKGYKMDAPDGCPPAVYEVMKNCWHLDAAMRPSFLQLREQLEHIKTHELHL

[11] = molecular target: Tyrosine-protein kinase CSK (Homo sapiens) (UniProt P41240); details: at 1 µM
[12] = molecular target: T2, Discoidin domain-containing receptor 2 (Homo sapiens) (UniProt Q16832); details: at 0.1 µM
T2 sequence (whole entry): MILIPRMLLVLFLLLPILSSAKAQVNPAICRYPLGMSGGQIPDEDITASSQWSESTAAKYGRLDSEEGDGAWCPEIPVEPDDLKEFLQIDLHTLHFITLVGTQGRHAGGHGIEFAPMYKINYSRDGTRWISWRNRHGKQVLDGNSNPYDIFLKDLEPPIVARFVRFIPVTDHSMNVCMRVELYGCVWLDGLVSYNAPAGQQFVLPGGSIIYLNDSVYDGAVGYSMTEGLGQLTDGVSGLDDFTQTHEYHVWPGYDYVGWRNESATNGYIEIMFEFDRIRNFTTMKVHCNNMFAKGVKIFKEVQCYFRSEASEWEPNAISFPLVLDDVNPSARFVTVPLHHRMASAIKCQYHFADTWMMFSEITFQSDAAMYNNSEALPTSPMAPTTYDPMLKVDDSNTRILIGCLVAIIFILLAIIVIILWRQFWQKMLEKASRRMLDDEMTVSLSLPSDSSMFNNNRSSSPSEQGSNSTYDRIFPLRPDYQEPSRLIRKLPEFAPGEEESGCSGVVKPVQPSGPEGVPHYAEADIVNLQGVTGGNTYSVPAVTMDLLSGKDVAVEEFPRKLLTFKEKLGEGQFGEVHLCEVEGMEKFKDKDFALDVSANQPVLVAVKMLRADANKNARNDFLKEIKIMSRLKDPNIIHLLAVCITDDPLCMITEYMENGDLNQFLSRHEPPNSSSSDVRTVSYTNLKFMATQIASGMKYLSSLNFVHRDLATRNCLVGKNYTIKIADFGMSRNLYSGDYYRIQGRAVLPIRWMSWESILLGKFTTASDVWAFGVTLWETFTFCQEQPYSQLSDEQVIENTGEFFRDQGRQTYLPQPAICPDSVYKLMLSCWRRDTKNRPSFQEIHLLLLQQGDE

[13] = molecular target: T2, Discoidin domain-containing receptor 2 (Homo sapiens); details: at 1 µM
[14] = molecular target: Epidermal growth factor receptor (Homo sapiens) (UniProt P00533); details: at 0.1 µM
[15] = molecular target: Epidermal growth factor receptor (Homo sapiens) (UniProt P00533); details: at 1 µM
[16] = tested on: Epidermal growth factor receptor (Homo sapiens), P00533 [L858R]; details: at 0.1 µM
Chain of Epidermal growth factor receptor (Homo sapiens), P00533 [L858R] (P00533 whole entry L858R): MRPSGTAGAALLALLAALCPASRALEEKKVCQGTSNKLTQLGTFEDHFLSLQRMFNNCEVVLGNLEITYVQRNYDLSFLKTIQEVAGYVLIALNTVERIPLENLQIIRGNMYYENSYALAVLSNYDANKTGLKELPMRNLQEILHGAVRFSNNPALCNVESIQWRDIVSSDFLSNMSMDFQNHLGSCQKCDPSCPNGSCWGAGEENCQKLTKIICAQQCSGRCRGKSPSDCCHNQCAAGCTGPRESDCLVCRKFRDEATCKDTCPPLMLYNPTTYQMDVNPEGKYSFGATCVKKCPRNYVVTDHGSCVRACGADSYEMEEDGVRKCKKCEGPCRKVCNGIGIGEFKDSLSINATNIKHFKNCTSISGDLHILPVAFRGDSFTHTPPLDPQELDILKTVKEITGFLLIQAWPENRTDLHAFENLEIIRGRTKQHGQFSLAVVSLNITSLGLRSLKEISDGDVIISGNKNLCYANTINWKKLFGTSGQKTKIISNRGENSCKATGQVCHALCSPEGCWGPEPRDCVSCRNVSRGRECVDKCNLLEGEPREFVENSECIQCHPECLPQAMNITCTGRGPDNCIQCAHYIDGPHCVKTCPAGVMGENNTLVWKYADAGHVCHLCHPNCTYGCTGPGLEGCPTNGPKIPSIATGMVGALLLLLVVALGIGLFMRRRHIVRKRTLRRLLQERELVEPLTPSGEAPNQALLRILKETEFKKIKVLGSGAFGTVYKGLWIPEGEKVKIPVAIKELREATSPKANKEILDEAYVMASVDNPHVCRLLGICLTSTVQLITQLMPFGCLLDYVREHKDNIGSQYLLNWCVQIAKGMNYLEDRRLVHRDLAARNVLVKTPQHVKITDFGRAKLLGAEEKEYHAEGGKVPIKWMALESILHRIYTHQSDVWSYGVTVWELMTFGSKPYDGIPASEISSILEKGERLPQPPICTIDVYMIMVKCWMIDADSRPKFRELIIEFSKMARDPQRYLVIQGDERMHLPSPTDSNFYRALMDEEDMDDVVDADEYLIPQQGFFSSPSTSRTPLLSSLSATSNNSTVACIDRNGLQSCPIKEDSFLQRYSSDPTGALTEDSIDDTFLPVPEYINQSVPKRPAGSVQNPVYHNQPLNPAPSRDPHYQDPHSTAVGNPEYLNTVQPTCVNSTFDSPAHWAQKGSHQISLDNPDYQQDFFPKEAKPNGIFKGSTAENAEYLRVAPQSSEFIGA

[17] = tested on: Epidermal growth factor receptor (Homo sapiens), P00533 [L858R]; details: at 1 µM
[18] = tested on: Epidermal growth factor receptor (Homo sapiens), P00533 [L861Q]; details: at 0.1 µM
[19] = tested on: Epidermal growth factor receptor (Homo sapiens), P00533 [L861Q]; details: at 1 µM
[20] = tested on: Epidermal growth factor receptor (Homo sapiens), P00533 [T790M]; details: at 0.1 µM
Chain of Epidermal growth factor receptor (Homo sapiens), P00533 [T790M] (P00533 whole entry T790M): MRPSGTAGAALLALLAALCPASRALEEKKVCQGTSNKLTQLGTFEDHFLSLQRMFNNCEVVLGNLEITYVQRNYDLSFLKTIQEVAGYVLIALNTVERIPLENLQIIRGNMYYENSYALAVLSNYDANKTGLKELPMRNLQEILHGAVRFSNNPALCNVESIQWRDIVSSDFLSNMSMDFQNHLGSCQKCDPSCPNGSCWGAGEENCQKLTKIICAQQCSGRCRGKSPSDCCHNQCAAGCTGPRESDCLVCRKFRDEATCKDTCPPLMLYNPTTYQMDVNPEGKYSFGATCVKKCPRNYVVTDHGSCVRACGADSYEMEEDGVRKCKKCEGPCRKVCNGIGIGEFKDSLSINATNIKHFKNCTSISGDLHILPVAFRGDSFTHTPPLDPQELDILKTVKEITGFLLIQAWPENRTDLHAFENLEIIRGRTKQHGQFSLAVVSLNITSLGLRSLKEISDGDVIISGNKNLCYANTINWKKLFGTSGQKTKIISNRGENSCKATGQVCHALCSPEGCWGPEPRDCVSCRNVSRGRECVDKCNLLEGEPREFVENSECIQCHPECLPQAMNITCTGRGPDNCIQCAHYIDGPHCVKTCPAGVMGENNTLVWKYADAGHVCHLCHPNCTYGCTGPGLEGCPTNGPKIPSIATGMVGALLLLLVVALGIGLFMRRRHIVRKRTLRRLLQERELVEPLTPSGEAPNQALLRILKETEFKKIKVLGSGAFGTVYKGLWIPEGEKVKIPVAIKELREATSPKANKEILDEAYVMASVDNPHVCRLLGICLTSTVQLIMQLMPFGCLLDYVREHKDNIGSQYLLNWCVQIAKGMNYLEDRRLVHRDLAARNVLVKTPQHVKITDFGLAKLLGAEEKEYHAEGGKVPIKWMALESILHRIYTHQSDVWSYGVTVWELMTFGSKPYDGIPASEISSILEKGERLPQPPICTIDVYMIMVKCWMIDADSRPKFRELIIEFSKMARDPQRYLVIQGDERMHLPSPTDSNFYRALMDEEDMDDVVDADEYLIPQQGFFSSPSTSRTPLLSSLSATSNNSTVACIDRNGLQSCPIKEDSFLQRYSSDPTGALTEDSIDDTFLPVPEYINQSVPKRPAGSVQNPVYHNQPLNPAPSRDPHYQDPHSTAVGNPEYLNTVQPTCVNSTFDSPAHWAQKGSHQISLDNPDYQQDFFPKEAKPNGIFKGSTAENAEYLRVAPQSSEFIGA

Chain of Tyrosine-protein kinase receptor UFO (Homo sapiens) (P30530 whole entry): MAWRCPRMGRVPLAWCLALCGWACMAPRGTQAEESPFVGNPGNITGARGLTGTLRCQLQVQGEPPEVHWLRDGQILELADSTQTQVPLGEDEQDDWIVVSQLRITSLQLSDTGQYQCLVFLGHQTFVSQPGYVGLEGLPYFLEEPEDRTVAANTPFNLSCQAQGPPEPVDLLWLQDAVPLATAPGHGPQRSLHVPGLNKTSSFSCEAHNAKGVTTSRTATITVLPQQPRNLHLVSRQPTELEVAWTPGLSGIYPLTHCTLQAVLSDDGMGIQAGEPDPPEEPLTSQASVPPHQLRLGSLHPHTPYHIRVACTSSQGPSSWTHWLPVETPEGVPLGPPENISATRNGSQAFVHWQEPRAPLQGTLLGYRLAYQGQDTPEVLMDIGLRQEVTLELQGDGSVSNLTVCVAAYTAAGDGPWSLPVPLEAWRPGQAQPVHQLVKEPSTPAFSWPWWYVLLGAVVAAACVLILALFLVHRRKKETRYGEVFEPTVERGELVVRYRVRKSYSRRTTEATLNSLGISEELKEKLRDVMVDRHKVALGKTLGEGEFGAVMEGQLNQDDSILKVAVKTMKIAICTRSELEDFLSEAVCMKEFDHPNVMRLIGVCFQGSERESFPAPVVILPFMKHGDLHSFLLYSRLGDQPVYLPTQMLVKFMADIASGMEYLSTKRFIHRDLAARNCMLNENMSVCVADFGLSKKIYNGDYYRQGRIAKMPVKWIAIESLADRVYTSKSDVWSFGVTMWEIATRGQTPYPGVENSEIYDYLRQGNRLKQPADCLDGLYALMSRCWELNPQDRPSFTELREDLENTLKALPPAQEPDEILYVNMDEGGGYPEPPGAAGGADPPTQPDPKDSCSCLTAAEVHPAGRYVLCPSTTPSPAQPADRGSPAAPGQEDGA
Chain of Tyrosine-protein kinase Blk (Homo sapiens) (P51451 2-505 limits assumed): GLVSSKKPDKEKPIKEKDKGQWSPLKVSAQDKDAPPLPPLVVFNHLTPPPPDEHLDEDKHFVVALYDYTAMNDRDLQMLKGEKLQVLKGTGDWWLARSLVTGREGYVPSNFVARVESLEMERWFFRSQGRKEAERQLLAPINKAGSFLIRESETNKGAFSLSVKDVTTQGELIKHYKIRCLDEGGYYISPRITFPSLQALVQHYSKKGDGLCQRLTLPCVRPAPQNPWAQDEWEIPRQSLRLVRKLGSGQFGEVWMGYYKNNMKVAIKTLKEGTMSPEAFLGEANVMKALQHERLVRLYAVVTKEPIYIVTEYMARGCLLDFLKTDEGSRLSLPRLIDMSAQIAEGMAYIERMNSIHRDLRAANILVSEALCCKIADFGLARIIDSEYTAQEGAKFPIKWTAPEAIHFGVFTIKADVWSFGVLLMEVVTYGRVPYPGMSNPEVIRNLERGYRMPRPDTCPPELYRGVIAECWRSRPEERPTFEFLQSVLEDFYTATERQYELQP

Compound	inhibition [1]	inhibition [2]	inhibition [3]	inhibition [4]	inhibition [5]	inhibition [6]	inhibition [7]	inhibition [8]	inhibition [9]	inhibition [10]	inhibition [11]	inhibition [12]	inhibition [13]	inhibition [14]	inhibition [15]	inhibition [16]	inhibition [17]	inhibition [18]	inhibition [19]	inhibition [20]
CCOc1nccc2c1nc(-c1nonc1N)n2CC	-0.05%	3.42%	2.55%	1.6%	1.81%	0.8%	2.85%	1.49%	2.44%	3.08%	7.45%	4.52%	5.68%	2.26%	1.18%	4.22%	7.51%	4.18%	5.85%	1.6%
Nc1ccc(C#Cc2cncnc2Nc2ccc(OCc3cccc(F)c3)c(Cl)c2)cc1	-3.04%	2.28%	3.41%	4.02%	2.63%	0.17%	4.63%	-0.24%	1.11%	-1.23%	4.88%	1.32%	0.65%	45.5%	82.8%	5.98%	35.2%	23.1%	37.2%	2.51%
CC(C)c1ccc2c(c1)NC(=O)/C2=N/Nc1ccc(S(N)(=O)=O)cc1	0.13%	1.27%	14%	0.14%	6.03%	0.98%	1.26%	-0.25%	0.07%	-1.01%	0.99%	0.55%	0.19%	1.14%	2.18%	-0.18%	-0.39%	-0.48%	-2.09%	-1.03%
CN(C)c1cc2c(Nc3ccc4c(cnn4Cc4ccccc4)c3)ncnc2cn1	-3.44%	3.2%	22.6%	3.53%	20.8%	5.3%	29.2%	1.09%	9.11%	6.06%	27.6%	1.06%	3.09%	–	–	–	–	–	–	–
CN(c1ccc(NC(=O)Nc2ccc(OC(F)(F)F)cc2)cc1)c1ccnc(Nc2cccc(S(N)(=O)=O)c2)n1	16.2%	29.4%	86.3%	5.28%	26.1%	16.1%	77.1%	0.33%	5.19%	3.6%	29.4%	53.2%	88.6%	-0.6%	3.21%	1.4%	3.36%	1.14%	5.92%	1.81%
c1ccc(Nc2ncc(-c3ccccc3)o2)cc1	-3.74%	1.98%	5.16%	1.56%	7.49%	3.8%	7.06%	-0.11%	0.49%	4.22%	3.75%	2.39%	7.24%	4.96%	10.5%	4.87%	2.77%	2.75%	4.14%	2.39%
NS(=O)(=O)c1cccc(Nc2cc(-c3ccc(F)cc3)n[nH]2)c1	-3.83%	2.05%	6.41%	-2.37%	4.82%	1.68%	3.52%	0.73%	0.11%	4.6%	6.86%	0.4%	2.6%	-0.56%	3.41%	1.69%	6.63%	2.18%	5.8%	2.62%
Oc1cccc(-c2nc(-c3ccccc3)[nH]c2-c2ccncc2)c1	-0.19%	2.99%	8.82%	7.29%	8.97%	13%	55.4%	2.03%	2.36%	6.74%	16.5%	2.82%	10.9%	2.76%	4.4%	6.31%	19.7%	4.74%	8.26%	1.84%
Cc1ccc2c(-c3ccnc(Nc4cccc(C(F)(F)F)c4)n3)c(-c3ccccc3)nn2n1	-3.9%	12.4%	68.1%	7.21%	38.2%	15.5%	70.9%	0.51%	5.18%	4.63%	11.4%	6.32%	47.4%	28.9%	70.3%	82.3%	94.8%	48.2%	88.2%	10.9%
Cc1ccc(Nc2ccnc(Nc3cccc(C(N)=O)c3)n2)cc1O	0.42%	11.8%	71.2%	14.1%	56.7%	48.9%	91.5%	3.4%	29.1%	10.8%	35.4%	5.32%	30%	-1.74%	11.7%	5.83%	32%	4.18%	13%	3.21%
Nc1nccc(-c2c(-c3ccc(F)cc3)ncn2CCCN2CCOCC2)n1	–	2.93%	5.42%	3.6%	2.77%	4.81%	10.8%	-0.92%	-0.14%	2.1%	2.85%	-0.61%	-1.04%	-0.84%	6.38%	5.87%	31.9%	4.34%	10.9%	2.78%
Cc1cc(-c2ccccn2)cc(C)c1/C=C/c1cncc(-c2nn[nH]n2)c1	-1.94%	5.71%	33.4%	1.6%	31.2%	9.43%	51%	2.43%	0.75%	1.73%	20.2%	1.22%	5.62%	2%	9.58%	2.87%	4.85%	2.42%	5.99%	-0.39%
Nc1nccc(-c2c(-c3ccc(F)cc3)nn3cc(C(F)(F)F)ccc23)n1	5.17%	0.6%	1.08%	-1.09%	0.94%	1.57%	-4.29%	0.89%	0.4%	-0.9%	1.17%	1.51%	5.28%	-0.27%	3.78%	1.74%	11.4%	-0.3%	3.8%	0.44%
c1ccc(Cc2nc3ccc(Nc4ncnc5ccccc45)cc3[nH]2)cc1	-3.16%	2.78%	7.6%	5.75%	5.59%	5.48%	5.84%	0.25%	1.7%	8.17%	30.9%	0.85%	1.06%	24.3%	67.2%	2.32%	11.3%	12%	22.2%	2.05%
